Test [1] relates to Tyrosine-protein kinase ABL1 (Homo sapiens), P00519 [T315I]. The following applies: at 1 µM.
In test [2] the test system is Tyrosine-protein kinase ABL1 (Homo sapiens), P00519 [Y253F]. The following applies: at 0.1 µM.
Test [3] has the same test system. The following applies: at 1 µM.
Test [4] has as its target Tyrosine-protein kinase ABL1 (Homo sapiens) (UniProt P00519). The following applies: at 0.1 µM.
For test [5] the target is unchanged. The following applies: at 1 µM.
Test [6] addresses ALK tyrosine kinase receptor (Homo sapiens) (UniProt Q9UM73). The following applies: at 0.1 µM.
For test [7] the target is unchanged. The following applies: at 1 µM.
The target in test [8] is Tyrosine-protein kinase ABL2 (Homo sapiens) (UniProt P42684). The following applies: at 0.1 µM.
Tyrosine-protein kinase ABL2 (Homo sapiens), sequence (P42684 whole entry): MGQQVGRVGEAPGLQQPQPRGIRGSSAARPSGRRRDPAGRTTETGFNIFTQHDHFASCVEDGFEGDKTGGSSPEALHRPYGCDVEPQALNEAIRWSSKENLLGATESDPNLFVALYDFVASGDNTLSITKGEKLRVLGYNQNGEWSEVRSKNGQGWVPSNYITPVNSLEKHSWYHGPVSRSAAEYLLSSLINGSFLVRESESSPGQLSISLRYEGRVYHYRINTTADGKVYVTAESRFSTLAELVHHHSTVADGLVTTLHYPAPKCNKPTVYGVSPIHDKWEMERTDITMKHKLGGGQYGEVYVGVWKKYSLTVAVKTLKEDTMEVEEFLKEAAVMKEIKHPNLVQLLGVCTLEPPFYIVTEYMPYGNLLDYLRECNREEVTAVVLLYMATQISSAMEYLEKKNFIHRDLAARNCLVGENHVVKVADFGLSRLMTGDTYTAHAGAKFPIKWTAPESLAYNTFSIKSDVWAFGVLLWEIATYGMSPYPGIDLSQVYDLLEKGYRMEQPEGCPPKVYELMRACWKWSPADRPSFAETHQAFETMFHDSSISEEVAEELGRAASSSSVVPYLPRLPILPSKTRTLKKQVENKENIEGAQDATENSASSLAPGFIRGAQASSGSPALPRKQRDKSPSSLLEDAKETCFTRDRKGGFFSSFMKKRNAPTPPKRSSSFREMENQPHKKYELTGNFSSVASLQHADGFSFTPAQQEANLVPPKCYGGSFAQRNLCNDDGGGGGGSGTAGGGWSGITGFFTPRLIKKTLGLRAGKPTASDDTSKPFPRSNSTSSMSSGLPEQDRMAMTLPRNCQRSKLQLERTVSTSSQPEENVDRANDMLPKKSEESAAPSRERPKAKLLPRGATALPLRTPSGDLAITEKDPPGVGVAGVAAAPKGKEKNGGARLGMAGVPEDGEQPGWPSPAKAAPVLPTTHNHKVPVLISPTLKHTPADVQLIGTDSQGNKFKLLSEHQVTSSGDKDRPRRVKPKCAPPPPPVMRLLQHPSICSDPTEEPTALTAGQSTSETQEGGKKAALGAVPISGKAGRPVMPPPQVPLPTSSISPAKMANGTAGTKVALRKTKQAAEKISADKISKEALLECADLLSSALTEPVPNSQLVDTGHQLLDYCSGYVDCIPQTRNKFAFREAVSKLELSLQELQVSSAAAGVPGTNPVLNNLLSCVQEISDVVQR
Test [9] has the same target. The following applies: at 1 µM.
Test [10] has as its target Tyrosine-protein kinase receptor UFO (Homo sapiens) (UniProt P30530). The following applies: at 0.1 µM.
For test [11] the target is unchanged. The following applies: at 1 µM.
Test [12] addresses Tyrosine-protein kinase Blk (Homo sapiens) (UniProt P51451). The following applies: at 0.1 µM.
For test [13] the target is unchanged. The following applies: at 1 µM.
The target of test [14] is T1, Cytoplasmic tyrosine-protein kinase BMX (Homo sapiens) (UniProt P51813).
T1 sequence (whole entry): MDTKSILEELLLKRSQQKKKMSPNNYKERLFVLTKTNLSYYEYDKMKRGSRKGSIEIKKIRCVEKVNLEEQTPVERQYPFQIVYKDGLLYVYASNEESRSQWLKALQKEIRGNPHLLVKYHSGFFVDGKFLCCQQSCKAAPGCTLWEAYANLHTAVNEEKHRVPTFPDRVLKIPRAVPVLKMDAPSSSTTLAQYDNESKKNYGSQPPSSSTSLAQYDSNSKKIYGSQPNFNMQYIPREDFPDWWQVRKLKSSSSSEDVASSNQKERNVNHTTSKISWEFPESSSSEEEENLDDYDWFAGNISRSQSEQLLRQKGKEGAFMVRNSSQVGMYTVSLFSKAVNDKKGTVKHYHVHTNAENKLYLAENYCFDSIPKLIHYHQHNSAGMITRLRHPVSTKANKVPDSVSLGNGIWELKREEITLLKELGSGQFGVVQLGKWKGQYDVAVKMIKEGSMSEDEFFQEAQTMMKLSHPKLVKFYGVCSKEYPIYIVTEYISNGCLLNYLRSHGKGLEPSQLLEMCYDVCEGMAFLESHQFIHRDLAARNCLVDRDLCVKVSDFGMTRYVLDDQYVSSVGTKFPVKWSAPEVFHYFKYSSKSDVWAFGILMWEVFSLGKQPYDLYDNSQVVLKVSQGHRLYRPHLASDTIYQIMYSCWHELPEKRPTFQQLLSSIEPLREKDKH
The following applies: at 0.1 µM.

Test [15] has as its target T1, Cytoplasmic tyrosine-protein kinase BMX (Homo sapiens). The following applies: at 1 µM.
Test [16] has as its target Protein-tyrosine kinase 6 (Homo sapiens) (UniProt Q13882). The following applies: at 0.1 µM.
The target is the same in test [17]. The following applies: at 1 µM.
Test [18] addresses Tyrosine-protein kinase BTK (Homo sapiens) (UniProt Q06187). The following applies: at 0.1 µM.
Test [19] shares this target. The following applies: at 1 µM.
Test [20] has as its target Tyrosine-protein kinase CSK (Homo sapiens) (UniProt P41240). The following applies: at 0.1 µM.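 Also: value given is the averaged percent inhibition of CSK kinase activity, from the GSK PKIS kinase inhibitor set screening panel.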

Results on seven molecules are retold here after ChEMBL document CHEMBL1961873, “Compounds: GSK PKIS; Assays: Nanosyn kinase panel” (2012).

Tyrosine-protein kinase BTK (Homo sapiens), sequence (Q06187 whole entry): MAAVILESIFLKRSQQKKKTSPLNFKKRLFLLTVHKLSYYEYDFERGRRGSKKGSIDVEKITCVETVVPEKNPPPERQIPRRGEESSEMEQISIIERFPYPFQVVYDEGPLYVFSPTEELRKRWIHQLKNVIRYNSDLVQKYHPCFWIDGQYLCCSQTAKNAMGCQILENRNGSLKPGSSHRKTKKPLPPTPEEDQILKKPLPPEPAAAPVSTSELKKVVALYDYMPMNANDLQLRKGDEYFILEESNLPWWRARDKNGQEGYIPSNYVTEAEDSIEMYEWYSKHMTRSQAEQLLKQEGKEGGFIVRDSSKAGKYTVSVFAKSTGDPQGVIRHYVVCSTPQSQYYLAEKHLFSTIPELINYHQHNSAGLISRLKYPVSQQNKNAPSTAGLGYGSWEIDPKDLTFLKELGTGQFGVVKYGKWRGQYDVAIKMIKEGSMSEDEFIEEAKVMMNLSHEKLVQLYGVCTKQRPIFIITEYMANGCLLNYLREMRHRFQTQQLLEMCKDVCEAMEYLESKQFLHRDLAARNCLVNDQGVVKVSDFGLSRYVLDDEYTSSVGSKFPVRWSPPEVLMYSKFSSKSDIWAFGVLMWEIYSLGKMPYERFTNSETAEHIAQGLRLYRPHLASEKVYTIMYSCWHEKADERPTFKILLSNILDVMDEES
Tyrosine-protein kinase CSK (Homo sapiens), sequence (P41240 2-450 limits assumed): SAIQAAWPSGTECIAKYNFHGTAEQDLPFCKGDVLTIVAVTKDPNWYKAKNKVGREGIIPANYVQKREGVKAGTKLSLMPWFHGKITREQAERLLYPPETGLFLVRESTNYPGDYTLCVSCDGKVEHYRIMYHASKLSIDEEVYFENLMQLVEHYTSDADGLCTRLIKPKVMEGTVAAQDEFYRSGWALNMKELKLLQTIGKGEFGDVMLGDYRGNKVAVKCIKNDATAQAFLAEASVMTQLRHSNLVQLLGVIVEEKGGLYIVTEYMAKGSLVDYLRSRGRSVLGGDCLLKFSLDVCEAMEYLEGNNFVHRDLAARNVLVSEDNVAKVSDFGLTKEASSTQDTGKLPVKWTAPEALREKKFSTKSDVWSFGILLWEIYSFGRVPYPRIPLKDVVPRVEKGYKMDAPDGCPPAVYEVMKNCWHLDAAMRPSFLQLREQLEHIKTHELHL
ALK tyrosine kinase receptor (Homo sapiens), sequence (Q9UM73 19-1620 limits assumed): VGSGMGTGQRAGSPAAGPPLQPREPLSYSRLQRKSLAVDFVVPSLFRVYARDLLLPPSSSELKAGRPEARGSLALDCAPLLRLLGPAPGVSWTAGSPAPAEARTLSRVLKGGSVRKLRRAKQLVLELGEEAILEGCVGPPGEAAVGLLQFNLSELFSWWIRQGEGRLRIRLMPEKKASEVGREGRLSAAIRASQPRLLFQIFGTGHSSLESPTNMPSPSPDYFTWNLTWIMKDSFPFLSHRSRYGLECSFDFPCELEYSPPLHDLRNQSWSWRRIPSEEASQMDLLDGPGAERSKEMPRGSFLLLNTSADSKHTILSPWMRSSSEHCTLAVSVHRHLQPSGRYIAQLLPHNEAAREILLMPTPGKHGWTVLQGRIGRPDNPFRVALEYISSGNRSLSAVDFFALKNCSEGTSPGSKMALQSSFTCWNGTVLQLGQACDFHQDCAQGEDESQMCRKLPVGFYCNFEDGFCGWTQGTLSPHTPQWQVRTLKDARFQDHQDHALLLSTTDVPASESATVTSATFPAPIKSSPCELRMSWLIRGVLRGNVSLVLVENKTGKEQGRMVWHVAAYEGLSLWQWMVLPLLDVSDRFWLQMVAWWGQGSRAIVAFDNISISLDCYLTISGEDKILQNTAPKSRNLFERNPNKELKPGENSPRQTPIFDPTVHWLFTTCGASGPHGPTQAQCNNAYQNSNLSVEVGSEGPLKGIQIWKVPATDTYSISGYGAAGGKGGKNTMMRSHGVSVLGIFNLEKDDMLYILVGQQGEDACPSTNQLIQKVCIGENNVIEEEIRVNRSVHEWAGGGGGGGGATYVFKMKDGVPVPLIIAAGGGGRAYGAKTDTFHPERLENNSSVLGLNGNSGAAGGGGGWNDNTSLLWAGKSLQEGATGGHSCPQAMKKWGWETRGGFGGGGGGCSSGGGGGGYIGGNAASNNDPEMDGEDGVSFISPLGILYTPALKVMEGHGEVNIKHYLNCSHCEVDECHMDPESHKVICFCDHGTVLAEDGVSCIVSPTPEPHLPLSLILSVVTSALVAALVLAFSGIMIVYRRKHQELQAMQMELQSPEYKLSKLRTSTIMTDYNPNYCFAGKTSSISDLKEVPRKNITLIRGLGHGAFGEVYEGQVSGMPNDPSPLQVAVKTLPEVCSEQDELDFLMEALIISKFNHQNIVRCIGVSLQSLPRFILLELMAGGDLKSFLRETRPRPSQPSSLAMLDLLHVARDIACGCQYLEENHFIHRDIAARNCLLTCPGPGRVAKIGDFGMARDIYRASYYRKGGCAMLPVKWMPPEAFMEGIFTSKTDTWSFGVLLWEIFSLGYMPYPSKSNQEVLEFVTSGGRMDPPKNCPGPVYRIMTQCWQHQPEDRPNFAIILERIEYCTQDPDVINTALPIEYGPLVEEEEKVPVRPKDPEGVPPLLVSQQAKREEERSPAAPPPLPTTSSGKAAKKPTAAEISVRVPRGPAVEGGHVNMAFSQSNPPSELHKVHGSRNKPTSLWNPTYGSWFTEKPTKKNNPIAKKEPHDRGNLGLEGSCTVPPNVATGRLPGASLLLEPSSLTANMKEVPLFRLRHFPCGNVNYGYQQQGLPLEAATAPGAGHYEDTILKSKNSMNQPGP
Protein-tyrosine kinase 6 (Homo sapiens), sequence (Q13882 whole entry, looked up): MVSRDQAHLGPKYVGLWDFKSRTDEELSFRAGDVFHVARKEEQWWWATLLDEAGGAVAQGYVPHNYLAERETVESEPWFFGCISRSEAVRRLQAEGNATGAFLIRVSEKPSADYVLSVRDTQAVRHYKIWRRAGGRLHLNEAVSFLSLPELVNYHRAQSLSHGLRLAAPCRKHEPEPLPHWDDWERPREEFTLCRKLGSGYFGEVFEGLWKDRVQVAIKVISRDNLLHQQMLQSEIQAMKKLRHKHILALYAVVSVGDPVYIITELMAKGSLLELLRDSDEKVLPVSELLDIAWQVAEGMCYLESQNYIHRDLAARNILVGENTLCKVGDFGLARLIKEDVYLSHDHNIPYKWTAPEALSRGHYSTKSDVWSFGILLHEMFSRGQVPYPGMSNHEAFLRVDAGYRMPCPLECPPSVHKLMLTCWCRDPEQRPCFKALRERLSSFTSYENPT
Tyrosine-protein kinase Blk (Homo sapiens), sequence (P51451 2-505 limits assumed): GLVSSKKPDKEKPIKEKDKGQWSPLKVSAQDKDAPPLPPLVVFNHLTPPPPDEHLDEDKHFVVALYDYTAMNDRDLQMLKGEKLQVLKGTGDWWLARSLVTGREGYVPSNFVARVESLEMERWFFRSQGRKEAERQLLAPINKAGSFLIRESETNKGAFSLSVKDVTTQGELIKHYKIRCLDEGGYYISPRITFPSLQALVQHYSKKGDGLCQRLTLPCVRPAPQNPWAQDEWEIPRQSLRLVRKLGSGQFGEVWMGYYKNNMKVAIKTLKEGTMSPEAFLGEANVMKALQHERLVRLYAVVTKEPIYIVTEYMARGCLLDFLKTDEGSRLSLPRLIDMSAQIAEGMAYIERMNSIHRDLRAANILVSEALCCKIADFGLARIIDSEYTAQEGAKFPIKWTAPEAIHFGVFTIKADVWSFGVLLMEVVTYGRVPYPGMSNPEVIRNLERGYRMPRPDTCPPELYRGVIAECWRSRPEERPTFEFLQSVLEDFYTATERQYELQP

As to `CN(C)CCOc1ccc(-c2cc(-c3ccc4c(c3)CCC4=NO)c(-c3ccncc3)o2)cc1`, the inhibition was 19.4% in [1]; 2.44% in [2]; 22.1% in test [3]; 2.01% in [4]; 20.3% in [5]; -1.95% in [6]. Also, the inhibition in [7] is -0.08%; in [8] it was 2.43%; in test [9], 18.6%; in test [10], 1.32%; in test [11] it was 2.27%; in test [12] it was -0.19%. For the same molecule, the inhibition in [13] was 6.21%; in test [14], -1.43%; in test [15] it was 1.43%; in [16], 1.76%; in [17] it was 15%; in test [18] it was 0.42%. Besides, the results for the inhibition in test [19] and in test [20] were 2.57% and -2.53%, respectively.
`O=C(Nc1n[nH]c2cc(-c3cc(F)ccc3F)ccc12)C1CC1`: the inhibition in test [1] is 74%; in test [2], 13.8%; in test [3] it was 49.6%; in [4], 8.06%; in test [5], 51.4%; in test [6] it was 2.02%. Further, the inhibition in test [7] is 4.05%; in test [8], 3.87%; in [9], 19%; in [10], -7.5%; in test [11], -2.71%; in test [12] it was 1.38%. The inhibition was 4.54% in [13]; 1.69% in [14]; 3.35% in test [15]; 1.78% in test [16]; 2.23% in test [17]; -1.19% in [18]. Moreover, the figures for the inhibition in test [19] and in [20] were -2.01% and 3.87%, respectively.
As to `NC(=O)Cc1ccccc1Oc1nccc(-c2c(-c3ccc(F)cc3)ncn2C2CCNCC2)n1`, the inhibition was -0.82% in test [1]; 1.75% in [2]; 1.1% in test [3]; 2.7% in test [4]; 5.08% in test [5]; 4.05% in test [6]. For the same molecule, the inhibition was 8.13% in test [7]; 2.21% in test [8]; 2.93% in test [9]; -5.91% in test [10]; 1.68% in test [11]; 1.46% in test [12]. Also, the inhibition in test [13] turned out to be 2.66%; in test [14], 7.68%; in test [15], 3.56%; in [16], 2.9%; in test [17] it was 1.21%; in [18], 1.29%. Moreover, the figures for the inhibition in [19] and in [20] were 0.76% and 0.51%, respectively.
Regarding `CN(C)c1ccc2c(c1)/C(=C/Nc1ccc(S(N)(=O)=O)cc1)C(=O)N2`, the inhibition stood at 18.4% in test [1]; 4.7% in test [2]; 18.7% in test [3]; 2.76% in [4]; 21.3% in test [5]; 1.86% in [6]. Besides, the inhibition in test [7] stood at 8.32%; in test [8], 2.83%; in [9], 4.52%; in [10] it was 0.79%; in [11] it was 14.8%; in test [12], 2.29%. The inhibition in [13] was 33.2%; in [14], -8.96%; in test [15] it was 1.7%; in test [16], 0.1%; in test [17], 2.14%; in test [18] it was -1.88%. Moreover, the inhibition in [19] was -0.24%; in test [20] it was 2.3%.
With `Cc1ccc(NC(=O)c2ccoc2)cc1-c1ccc(C(=O)NCC2CC2)cc1`, the inhibition in test [1] is 1.92%; in test [2], 1.38%; in test [3], -0.92%; in [4], 1.09%; in [5], 1.49%; in [6], 1.85%. The inhibition is 4.11% in test [7]; 2.28% in test [8]; 2.36% in [9]; -3.64% in [10]; -2.93% in test [11]; 1.47% in test [12]. Also, the inhibition is 3.07% in test [13]; 3.34% in [14]; 1.66% in test [15]; 0.58% in test [16]; 4.58% in [17]; 0.36% in test [18]. Also, the inhibition came to 0.35% in test [19] and 1.61% in [20].
Consider `Fc1ccc(-c2ncn(C3CCNCC3)c2-c2ccnc(Oc3ccc4c(c3)OCO4)n2)cc1`, for which the inhibition in [1] came out at 3.48%; in [2], 4.71%; in test [3] it was 4.75%; in test [4], 5.17%; in [5], 9.1%; in test [6] it was 4.91%. In addition, the inhibition was 6.26% in test [7]; 5.06% in test [8]; 9% in test [9]; -7.21% in test [10]; -5.79% in test [11]; 4.26% in [12]. For the same molecule, the inhibition was 5.32% in [13]; 5.5% in test [14]; 5.87% in test [15]; 4.19% in [16]; 5.5% in test [17]; -0.46% in [18]. For the same molecule, the inhibition in [19] is 0.77%; in test [20], 3.85%.
Take `NCc1ccc(-n2c(-c3nonc3N)nc3cnccc32)cc1`: the inhibition in [1] was 0.9%; in [2], 4.15%; in test [3] it was 2.66%; in test [4] it was 4.78%; in test [5] it was 3.54%; in [6], 6.31%. The inhibition in test [7] was 17.3%; in test [8], 4.87%; in test [9] it was 6.75%; in [10] it was -7.21%; in [11] it was -1.85%; in test [12] it was 3.21%. The inhibition in test [13] was 4.2%; in test [14] it was 5.93%; in test [15] it was 4.77%; in [16], 5.04%; in test [17], 5.62%; in test [18], -0.77%. For the same molecule, the figures for the inhibition in test [19] and in [20] were 0.66% and 3.09%, respectively.

One may read the inhibition as the relative decrease from the control value, in per cent.
